Laboratory results from ChEMBL document CHEMBL3988442, “University of Dundee, Small-Polar-MMV Screening Library” (2021).
For some of these results: Measured potencies and affinities stand elsewhere.

Tests used:
Set-up in all cases: scale not given: direction of the effect not stated beside the values
[1] = molecular target: Protein translocase subunit SecA (Escherichia coli (strain K12)) (UniProt P10408); experiment: Assay to Identify E. coli SecA ATPase Inhibitors; assay type: functional; details: 30 µM
Sequence of Protein translocase subunit SecA (Escherichia coli (strain K12)) (P10408 whole entry): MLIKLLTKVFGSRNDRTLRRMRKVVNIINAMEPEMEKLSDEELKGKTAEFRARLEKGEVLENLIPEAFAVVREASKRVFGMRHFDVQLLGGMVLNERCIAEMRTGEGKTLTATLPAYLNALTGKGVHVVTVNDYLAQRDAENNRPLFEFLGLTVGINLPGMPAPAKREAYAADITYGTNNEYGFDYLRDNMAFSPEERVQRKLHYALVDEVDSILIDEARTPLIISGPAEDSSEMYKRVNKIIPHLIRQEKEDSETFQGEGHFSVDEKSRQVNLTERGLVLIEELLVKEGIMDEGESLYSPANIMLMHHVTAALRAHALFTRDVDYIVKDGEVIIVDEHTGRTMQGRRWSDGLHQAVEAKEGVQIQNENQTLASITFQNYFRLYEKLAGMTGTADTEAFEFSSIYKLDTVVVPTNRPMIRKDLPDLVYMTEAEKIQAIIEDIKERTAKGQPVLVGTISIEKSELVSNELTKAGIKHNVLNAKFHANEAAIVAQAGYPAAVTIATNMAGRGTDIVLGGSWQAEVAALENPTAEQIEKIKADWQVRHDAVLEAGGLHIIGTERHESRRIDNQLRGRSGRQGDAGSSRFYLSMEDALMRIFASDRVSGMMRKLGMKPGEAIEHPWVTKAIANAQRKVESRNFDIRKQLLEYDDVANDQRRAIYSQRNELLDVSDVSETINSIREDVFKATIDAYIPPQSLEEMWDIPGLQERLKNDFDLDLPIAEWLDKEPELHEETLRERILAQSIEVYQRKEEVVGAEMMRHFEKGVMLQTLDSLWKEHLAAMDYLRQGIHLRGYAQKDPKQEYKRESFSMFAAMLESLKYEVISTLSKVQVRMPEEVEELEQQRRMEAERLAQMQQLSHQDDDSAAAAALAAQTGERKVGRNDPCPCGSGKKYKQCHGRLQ

[2] = molecular target: T1, Ubiquitin-activating enzyme e1, putative (Leishmania donovani (strain BPK282A1)) (UniProt E9BSI1); experiment: Leishmania donovani Ubiquitin Activating Enzyme (LdE1); assay type: functional; details: 30 µM
T1 sequence (whole entry): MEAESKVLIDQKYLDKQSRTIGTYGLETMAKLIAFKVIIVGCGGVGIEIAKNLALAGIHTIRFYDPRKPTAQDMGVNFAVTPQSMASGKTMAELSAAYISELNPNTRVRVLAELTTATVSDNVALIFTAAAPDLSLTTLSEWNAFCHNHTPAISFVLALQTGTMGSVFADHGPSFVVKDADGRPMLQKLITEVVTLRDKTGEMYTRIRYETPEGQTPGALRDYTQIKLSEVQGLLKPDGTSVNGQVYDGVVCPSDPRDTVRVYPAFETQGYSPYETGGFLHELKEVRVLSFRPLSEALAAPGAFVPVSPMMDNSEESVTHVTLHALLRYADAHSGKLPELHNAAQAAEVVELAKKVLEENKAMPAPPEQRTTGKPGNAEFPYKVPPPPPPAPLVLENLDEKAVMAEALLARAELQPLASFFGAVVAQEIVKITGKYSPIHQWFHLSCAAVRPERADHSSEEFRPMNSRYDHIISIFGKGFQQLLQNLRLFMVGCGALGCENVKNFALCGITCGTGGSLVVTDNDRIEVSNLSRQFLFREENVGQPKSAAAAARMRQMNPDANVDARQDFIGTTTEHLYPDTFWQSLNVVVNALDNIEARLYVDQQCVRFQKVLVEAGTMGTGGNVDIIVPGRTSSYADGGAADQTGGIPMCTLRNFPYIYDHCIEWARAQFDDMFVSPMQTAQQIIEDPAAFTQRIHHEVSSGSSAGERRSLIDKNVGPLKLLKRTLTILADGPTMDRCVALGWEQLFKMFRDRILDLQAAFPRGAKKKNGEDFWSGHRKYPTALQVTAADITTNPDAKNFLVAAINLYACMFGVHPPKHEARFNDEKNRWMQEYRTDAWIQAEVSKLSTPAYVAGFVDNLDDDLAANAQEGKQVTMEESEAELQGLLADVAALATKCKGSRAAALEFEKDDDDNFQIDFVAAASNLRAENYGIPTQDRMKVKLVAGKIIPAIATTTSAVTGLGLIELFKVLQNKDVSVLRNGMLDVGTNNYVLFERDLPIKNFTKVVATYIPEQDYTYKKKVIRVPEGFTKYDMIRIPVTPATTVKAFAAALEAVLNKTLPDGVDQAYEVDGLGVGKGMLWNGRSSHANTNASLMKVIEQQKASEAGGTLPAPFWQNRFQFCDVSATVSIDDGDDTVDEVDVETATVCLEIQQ

[3] = molecular target: AMP-activated protein kinase, AMPK (Homo sapiens) (UniProt P54646+O43741+P54619+Q9UGJ0+Q9Y478+Q13131+Q9UGI9); experiment: AMP-dependent Kinase enzyme assay. An in vitro enzyme assay that detects ADP turnover that is directly proportional to AMPK activity. This uses naive AMPK that is activated during the assay with MK-8722; assay type: functional; details: 30 µM
[4] = molecular target: Sialic acid-binding Ig-like lectin 9 (Homo sapiens) (UniProt Q9Y336); experiment: Hs-Siglec9 ALPHAscreen SOP 20170721; details: 10 µM
Sequence of Sialic acid-binding Ig-like lectin 9 (Homo sapiens) (Q9Y336 whole entry): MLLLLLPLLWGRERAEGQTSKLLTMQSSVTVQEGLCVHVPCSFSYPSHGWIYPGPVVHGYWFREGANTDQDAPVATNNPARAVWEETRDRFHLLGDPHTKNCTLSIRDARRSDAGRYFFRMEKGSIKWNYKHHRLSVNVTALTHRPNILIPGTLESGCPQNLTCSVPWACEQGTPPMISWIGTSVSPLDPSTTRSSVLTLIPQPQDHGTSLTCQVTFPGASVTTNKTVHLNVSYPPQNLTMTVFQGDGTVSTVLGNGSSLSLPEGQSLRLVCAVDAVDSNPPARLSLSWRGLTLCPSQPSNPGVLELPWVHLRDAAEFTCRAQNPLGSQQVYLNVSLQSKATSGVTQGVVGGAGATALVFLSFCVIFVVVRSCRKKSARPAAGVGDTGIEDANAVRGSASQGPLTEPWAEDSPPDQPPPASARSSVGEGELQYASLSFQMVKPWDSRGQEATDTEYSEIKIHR

Trypanosoma cruzi = experiment: Trypanosoma cruzi phosphomannomutase and mannose-1-phosphate guanylyltransferase assay; assay type: functional; details: 10 µM
[5] = molecular target: T2, Arginase-2, mitochondrial (Homo sapiens) (UniProt P78540); experiment: in vitro enzyme assay to detect the production of urea directly proportional to the activity of Arginase II; assay type: functional; details: 33.3 µM; note: in the data most compounds retested in dose-response had high values
T2 sequence (whole entry): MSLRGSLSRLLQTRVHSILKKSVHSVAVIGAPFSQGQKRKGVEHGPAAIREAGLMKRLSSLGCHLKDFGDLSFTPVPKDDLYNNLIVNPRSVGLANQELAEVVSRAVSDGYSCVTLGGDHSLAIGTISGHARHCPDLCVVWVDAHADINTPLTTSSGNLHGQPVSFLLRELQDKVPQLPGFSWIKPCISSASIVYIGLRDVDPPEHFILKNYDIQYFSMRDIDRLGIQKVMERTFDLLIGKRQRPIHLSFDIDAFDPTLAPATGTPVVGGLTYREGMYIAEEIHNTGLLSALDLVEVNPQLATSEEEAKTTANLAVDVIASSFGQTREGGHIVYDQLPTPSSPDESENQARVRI

[6] = molecular target: T3, Proteasome subunit beta (Trypanosoma cruzi) (UniProt O96673); experiment: Trypanosoma cruzi proteasome chymotrypsin-like activity (TcProtChymo) assay.; note: in the data most compounds retested in dose-response had high values; assay type: functional; details: 9.37 µM
T3 sequence (whole entry): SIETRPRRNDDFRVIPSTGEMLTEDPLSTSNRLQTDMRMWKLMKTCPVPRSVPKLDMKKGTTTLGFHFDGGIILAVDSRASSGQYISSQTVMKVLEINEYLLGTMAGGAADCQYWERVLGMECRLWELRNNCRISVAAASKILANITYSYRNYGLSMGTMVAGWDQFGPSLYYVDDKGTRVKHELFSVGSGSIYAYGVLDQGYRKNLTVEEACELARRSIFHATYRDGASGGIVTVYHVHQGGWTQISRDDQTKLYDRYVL

Homo sapiens = organism: Homo sapiens; experiment: To identify inhibition of the IFN signalling (Jak-Stat) pathway via expression of an eGFP reporter gene under the control of an IFN-stimulated response element (ISRE) containing MxA promoter.; assay type: functional; details: 30 µM
[7] = molecular target: T4, Tyrosyl-tRNA synthetase, putative (Trypanosoma cruzi (strain CL Brener)) (UniProt Q4DSP6); experiment: Trypanosoma cruzi tyrosyl tRNA synthetase (TcYRS) _High Tyrosine SOP; assay type: functional; details: 30 µM; note: in the data most compounds retested in dose-response had high values
T4 sequence (whole entry): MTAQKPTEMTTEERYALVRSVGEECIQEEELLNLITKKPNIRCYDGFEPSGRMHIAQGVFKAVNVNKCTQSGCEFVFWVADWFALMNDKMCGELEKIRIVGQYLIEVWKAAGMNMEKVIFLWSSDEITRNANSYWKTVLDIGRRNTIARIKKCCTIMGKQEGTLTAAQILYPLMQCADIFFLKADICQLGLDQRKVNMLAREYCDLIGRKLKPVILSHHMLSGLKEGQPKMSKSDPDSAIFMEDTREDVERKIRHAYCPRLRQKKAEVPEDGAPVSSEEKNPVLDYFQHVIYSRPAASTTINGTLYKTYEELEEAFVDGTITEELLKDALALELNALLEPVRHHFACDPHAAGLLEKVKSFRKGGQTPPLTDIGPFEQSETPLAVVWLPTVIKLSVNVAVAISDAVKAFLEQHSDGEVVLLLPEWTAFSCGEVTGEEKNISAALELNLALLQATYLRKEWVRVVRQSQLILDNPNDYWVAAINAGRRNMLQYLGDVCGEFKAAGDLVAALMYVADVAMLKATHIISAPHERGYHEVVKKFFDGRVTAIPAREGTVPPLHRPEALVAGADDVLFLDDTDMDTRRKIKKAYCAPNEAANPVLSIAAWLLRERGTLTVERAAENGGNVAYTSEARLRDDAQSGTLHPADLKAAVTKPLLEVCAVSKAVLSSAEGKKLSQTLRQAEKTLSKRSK

[8] = molecular target: T4, Tyrosyl-tRNA synthetase, putative (Trypanosoma cruzi (strain CL Brener)); experiment: Trypanosoma cruzi tyrosyl tRNA synthetase (TcYRS) SOP; assay type: functional; details: 30 µM
[9] = molecular target: Chromo domain-containing protein 1 (Saccharomyces cerevisiae (strain ATCC 204508 / S288c) (Baker's yeast)) (UniProt P32657); experiment: ScCHD-1 Enzyme Inhibition Assay; assay type: functional; details: 30 µM; note: in the data most compounds retested in dose-response had high values
Sequence of Chromo domain-containing protein 1 (Saccharomyces cerevisiae (strain ATCC 204508 / S288c) (Baker's yeast)) (P32657 whole entry, the tested form may be a part): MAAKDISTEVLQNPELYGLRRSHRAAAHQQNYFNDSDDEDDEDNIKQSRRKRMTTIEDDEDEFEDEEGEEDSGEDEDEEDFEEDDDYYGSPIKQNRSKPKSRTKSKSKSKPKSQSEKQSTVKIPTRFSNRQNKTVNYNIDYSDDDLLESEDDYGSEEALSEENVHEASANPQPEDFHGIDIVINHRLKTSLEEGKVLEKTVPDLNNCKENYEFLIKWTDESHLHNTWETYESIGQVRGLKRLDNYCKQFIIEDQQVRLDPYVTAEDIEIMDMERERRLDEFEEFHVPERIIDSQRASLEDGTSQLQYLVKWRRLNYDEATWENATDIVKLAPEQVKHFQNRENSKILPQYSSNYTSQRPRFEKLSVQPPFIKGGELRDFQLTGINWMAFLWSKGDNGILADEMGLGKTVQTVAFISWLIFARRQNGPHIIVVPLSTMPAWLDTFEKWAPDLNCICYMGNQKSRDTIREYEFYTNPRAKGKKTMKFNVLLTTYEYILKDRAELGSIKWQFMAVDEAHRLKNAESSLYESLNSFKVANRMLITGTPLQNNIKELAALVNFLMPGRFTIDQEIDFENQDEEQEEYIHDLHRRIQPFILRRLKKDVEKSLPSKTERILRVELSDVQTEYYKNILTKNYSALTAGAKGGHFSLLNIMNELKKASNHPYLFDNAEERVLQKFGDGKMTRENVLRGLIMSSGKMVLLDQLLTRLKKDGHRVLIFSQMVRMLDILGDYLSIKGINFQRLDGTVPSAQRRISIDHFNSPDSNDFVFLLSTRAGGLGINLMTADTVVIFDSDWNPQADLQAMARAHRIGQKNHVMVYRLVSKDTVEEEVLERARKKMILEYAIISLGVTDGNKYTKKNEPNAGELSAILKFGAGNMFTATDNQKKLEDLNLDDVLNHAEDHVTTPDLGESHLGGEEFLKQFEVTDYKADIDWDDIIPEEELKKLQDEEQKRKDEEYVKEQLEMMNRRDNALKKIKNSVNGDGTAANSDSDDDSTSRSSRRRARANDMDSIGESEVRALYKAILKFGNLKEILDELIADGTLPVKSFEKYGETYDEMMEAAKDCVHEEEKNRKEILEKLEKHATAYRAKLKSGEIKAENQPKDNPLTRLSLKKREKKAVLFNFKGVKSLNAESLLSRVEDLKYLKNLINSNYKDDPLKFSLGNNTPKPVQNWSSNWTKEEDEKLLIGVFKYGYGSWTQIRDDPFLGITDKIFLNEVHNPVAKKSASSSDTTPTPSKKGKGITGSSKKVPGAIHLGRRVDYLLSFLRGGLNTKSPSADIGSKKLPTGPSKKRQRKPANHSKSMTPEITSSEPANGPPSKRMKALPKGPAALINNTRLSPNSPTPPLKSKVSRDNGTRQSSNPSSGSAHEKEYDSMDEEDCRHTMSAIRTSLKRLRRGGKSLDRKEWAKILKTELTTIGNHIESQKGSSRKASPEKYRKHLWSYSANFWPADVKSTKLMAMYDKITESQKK

Row | SMILES | Percent Effect [1] [%] | Percent Effect [2] [%] | Percent Effect [3] [%] | Percent Effect [4] [%] | Percent Effect (Trypanosoma cruzi) [%] | Percent Effect [5] [%] | Percent Effect [6] [%] | Percent Effect (Homo sapiens) [%] | Percent Effect [7] [%] | Percent Effect [8] [%] | Percent Effect [9] [%]
1 | Cc1cnc(CN2CCOC(CNc3cccnn3)C2)cn1 (stereo not given) | 0.476 | -7.79 | -0.781 | 0.564 | -6.74 | 8.54 | 0.676 | 17.9 | 0.971 | -2.44 | -5.93
2 | CC(C)(C)NC(=O)C1CSCN1S(=O)(=O)c1ccc(F)cc1 (stereo not given) | -1.95 | 6.33 | 3.86 | -0.312 | -4 | -4.52 | 15.4 | 21.8 | 7.29 | 20.2 | -14.6
3 | CCc1ncnc2c1CCN(Cc1ccccn1)CC2 | -1.83 | -1.33 | -3.43 | -1.27 | -5.11 | -11.4 | 0 | -11.7 | -3.17 | -5.13 | -3.62
4 | CCOCC(=O)N1CCC(Oc2ccc(Cl)cn2)CC1 | -0.654 | 7.79 | 2.32 | 8.91 | -0.888 | 4.52 | 25.9 | 21.4 | 8.47 | 8.97 | -8.06
5 | CCN(CC)c1ccc(NS(=O)(=O)c2cncc(F)c2)cn1 | 1.55 | 13.7 | 2.14 | 7.06 | 3.57 | -5.99 | 4.71 | -23.6 | 6.25 | 11.1 | -6.32
6 | Cc1ccc(S(=O)(=O)NC(=O)c2cccc3c2OCCO3)c(C)c1 | -2.98 | -5.48 | 7.47 | -1.04 | -3.33 | 4.54 | 9.94 | 5.47 | -10.8 | -12.5 | -2.7
7 | Cn1cnnc1S(=O)(=O)C1CCN(S(=O)(=O)c2ccc(F)c(Cl)c2)CC1 | -0.452 | -5.48 | 9.53 | -2.11 | -1.37 | 1.36 | 7.1 | 8.21 | -1.07 | 0 | -1.74
8 | Cc1noc(C(C)C)c1C(=O)NCC(c1ccsc1)N(C)C (stereo not given) | -1.69 | 15.2 | 2.11 | -4.7 | -5.19 | -1.52 | 13.3 | 32.5 | 1.48 | 11.4 | -5.47
9 | CCc1noc(C(C)N(C)CC(=O)Nc2cccc(C)n2)n1 (stereo not given) | 0.372 | 0 | 5.73 | 0.963 | -0.979 | 0.909 | 7.28 | 0.0607 | -1.07 | 0 | 2.92
10 | CNCC(=O)N1CCCC(c2cccc(Nc3nc(C)cc(C)n3)n2)C1 (stereo not given) | -3.22 | 28.4 | 6.16 | -10.1 | 3.56 | -5.34 | 14.3 | 22 | 3.23 | 11.7 | -21.5
11 | CC(C)NC(=O)C1CN(C(N)=O)Cc2ccnn2C1 (stereo not given) | -0.679 | 10.7 | 5.48 | 1.25 | 0.579 | -58.2 | 9.91 | 0.0597 | 3.12 | 15 | -5.6
12 | Cc1nc(CN(Cc2cccs2)C2CCS(=O)(=O)C2)oc1C (stereo not given) | -3.68 | 15.8 | -1.59 | 1.17 | -3.27 | 2.16 | 6.85 | -8.22 | 5.42 | 23.5 | 1.43
13 | Cc1nc(-c2ccsc2)ccc1C(=O)NCCN1CCOCC1 | -6.91 | 10.5 | -3.72 | 7.24 | 4.32 | -0.383 | 8.02 | 1.25 | 6.37 | 19.5 | -8.61
14 | CCCS(=O)(=O)NC(C)C(=O)NCc1ccc(N2CCCC2)nc1 (stereo not given) | -3.52 | 16.2 | -27.4 | -2.65 | -0.66 | -4.01 | 12.8 | 5.44 | 13.3 | 13.6 | -7.91
15 | O=C(Cc1ccccn1)N1CCc2nc(-c3cnccn3)nc(O)c2C1 | -2.77 | 12.2 | 8.84 | -3.28 | 0.593 | 3.48 | 12.6 | 9.22 | 4.3 | 9.09 | -9.74
16 | CS(=O)(=O)c1ccc(CNC(=O)N2CCC(C(N)=O)C2)cc1 (stereo not given) | -5.24 | 25.3 | -8.85 | 3.98 | 8.78 | -3.04 | 14.2 | 0.909 | 8.37 | 26.6 | -5.74
17 | COc1ccc(F)cc1S(=O)(=O)NCC(c1cccn1C)N(C)C (stereo not given) | -3.57 | 8.22 | -1.87 | -2.56 | 0.196 | 3.64 | 11.5 | 7.4 | 7.53 | 20 | -6.57
18 | COc1ccc(NC(=O)Cn2nc(C)ccc2=O)cc1OC | -3.84 | -1.33 | 2.94 | 4.69 | -0.786 | -5.46 | 7.39 | -3.33 | 3.17 | 5.13 | 0.459
19 | Cn1ccnc1CN1CCC2(CC1)CC(NC(=O)c1ccccn1)CO2 (stereo not given) | -1.87 | 20.8 | -1.66 | -10.3 | 1.28 | 3.23 | 9.4 | 0.302 | -20.1 | 16.7 | -10.2
20 | Cc1nnc(NC(=O)NCc2cccnc2N(C)C)s1 | -3.62 | 13 | -1.32 | 4.98 | 5.24 | 4.27 | 11.2 | 4.88 | 6.8 | 21.9 | -9.15
